# Source: PubChem BioAssay (EPA / NIEHS)
# Results filed as inconclusive are left out. The source made the active and inactive calls. The calls were made as follows, unless noted: active = hit-call score of the fitted dose curve at least 0.9, where 1 is the maximum; inactive = score below 0.9.
# Key:
# [1] = CCTE_Harrill_HTTr_CellCount_MCF7: CCTE's Cell Proliferation Assessment for the High-Throughput Transcriptomics (HTTr) Platform, Harrill Lab (AID 2284012; active = hit-call score of the fitted dose curve at least 0.9, where 1 is the maximum;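 also: count of Hoechst-stained nuclei per well by high-content imaging in MCF-7 cells; cells exposed to compound for six hours; intended direction is loss of nuclei count meaning fewer cells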)
# Method in brief: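 Nuclei counting (Hoechst, high content imaging) in MCF-7 after a 6 h treatment at eight concentrations. Activity fitted bidirectionally, DMSO as negative control.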
# [2] = CCTE_Shafer_MEA_acute_burst_number: CCTE's Neural Acute Assay for Single-Electrode Bursts, Shafer Lab (AID 2284013)
# Method in brief: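 Spontaneous network activity of primary rat cortical neurons was recorded extracellularly on microelectrode arrays at 37 C, with 40-min periods before and during exposure to 0.03-40 uM compound on DIV 13 or 15.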
# [3] = CCTE_Shafer_MEA_acute_burst_duration_mean: CCTE's Neural Acute Assay for Mean Burst Duration, Shafer Lab (AID 2284014);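 also: hits are decreases in mean burst duration relative to DMSO controls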
# Method in brief: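 Read-out is the per-well percent change in mean burst duration (first to last spike within a single-electrode burst) between 40-min recordings before and after compound. Cultures were primary rat cortical neurons on MEAs, dosed at 0.03-40 uM on DIV 13 or 15.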
# [4] = CCTE_Shafer_MEA_acute_per_burst_spike_number_mean: CCTE's Neural Acute Assay for Average Number of Spikes Per Burst, Shafer Lab (AID 2284015);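 also: hits are decreases in mean spikes per burst versus baseline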
# Method in brief: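 Read-out: percent change in mean spikes per burst, each well's post-exposure 40-min recording versus its own 40-min baseline. Rat cortical cultures, DIV 13 or 15, compounds 0.03-40 uM; DMSO is negative control, loss-of-signal fitting.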
# [5] = CCTE_Shafer_MEA_acute_interburst_interval_mean: CCTE's Neural Acute Assay for Mean Interburst Interval, Shafer Lab (AID 2284016);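 also: percent change of mean interburst interval versus each well's own pre-dose baseline; curves fitted for decrease in interburst interval relative to DMSO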
# Method in brief: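 Rat cortical cultures, DIV 13/15; 20 min equilibration, 40 min baseline, compound 0.03-40 uM, 40 min re-recording, 37 C. Spikes detected at 8x rms noise (300-5000 Hz band-pass). Endpoint: % change in interburst interval, fitted in loss direction vs DMSO.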
# [6] = CCTE_Shafer_MEA_acute_burst_percentage_mean: CCTE's Neural Acute Assay for Percentage of Spikes in a Burst, Shafer Lab (AID 2284017)
# Method in brief: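 Rat cortical cultures, DIV 13/15, 37 C. Spikes detected at 8x rms noise (300-5000 Hz band-pass). Burst spikes/total spikes averaged across electrodes per well; % change post- vs pre-treatment (40 min each), loss-of-signal fit vs DMSO.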
# [7] = CCTE_Shafer_MEA_acute_burst_percentage_std: CCTE's Neural Acute Assay for Standard Deviation of Burst Percentage, Shafer Lab (AID 2284018);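 also: fitted in the negative direction so actives lower burst percentage SD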
# Method in brief: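 Value is percent change from baseline in the across-electrode SD of spikes-in-bursts percentage, wells with >/= 10 active electrodes. Acute 40-min exposure to 0.03-40 uM on DIV 13 or 15 rat cortical cultures, recorded at 37 C after 40-min baseline.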
# [8] = CCTE_Shafer_MEA_acute_per_network_burst_spike_number_mean: CCTE's Neural Acute Assay for Average Number of Spikes in a Network Burst, Shafer Lab (AID 2284019)
# Method in brief: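 Read-out is mean spike count per network burst, taken as percent change between a 40-min pre-exposure and a 40-min post-exposure recording per well. Rat primary cortical neurons on MEAs at 37 C, DIV 13 or 15; compounds at 0.03-40 uM.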
# [9] = CCTE_Shafer_MEA_acute_per_network_burst_spike_number_std: CCTE's Neural Acute Assay for Standard Deviation of Number of Spikes in a Network Burst, Shafer Lab (AID 2284020);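 also: fitted for decrease in spike-number SD versus DMSO so actives lower it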
# Method in brief: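 Spontaneous network activity of primary rat cortical neurons is recorded extracellularly before and after a 40-min compound exposure (0.03-40 uM) at 37 C. The endpoint is the well's percent change in burst spike-number SD.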
# [10] = CCTE_Shafer_MEA_acute_per_network_burst_electrodes_number_mean: CCTE's Neural Acute Assay for Mean Number of Electrodes in a Network Burst, Shafer Lab (AID 2284021);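 also: curves fitted for decreases only so hits reduce electrodes per burst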
# Method in brief: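 Rat primary cortical neurons on 16-electrode MEA wells were recorded 40 min at baseline on DIV 13 or 15, then 40 min after compound (0.03-40 uM), at 37 C. Value is percent change per well, fitted in loss direction versus DMSO.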
# [11] = CCTE_Shafer_MEA_acute_network_burst_percentage: CCTE's Neural Acute Assay for Percentage of Network Bursts, Shafer Lab (AID 2284022);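 also: curves fitted for loss so actives lower network burst percentage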
# Method in brief: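 Primary rat cortical neurons on 16-electrode MEA wells, treated on DIV 13 or 15 with compound (0.03-40 uM); 40-min baseline and 40-min post-exposure recordings at 37 C. Value is percent change in spikes within network bursts versus baseline, DMSO negative control.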
# [12] = CCTE_Shafer_MEA_acute_cross_correlation_area: CCTE's Neural Acute Assay for Area of Cross Correlation, Shafer Lab (AID 2284024);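 also: area under pooled inter-electrode spike cross-correlation near zero lag as percent change from own baseline; curves fitted for loss of cross-correlation area so actives lower synchrony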
# Method in brief: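 Primary rat cortical neurons on 48-well MEA plates (16 electrodes/well) were recorded 40 min at baseline on DIV 13 or 15, then 40 min with compound (0.03-40 uM) at 37 C; cross-correlation area expressed as percent change from baseline.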
# [13] = CCTE_Shafer_MEA_acute_cross_correlation_HWHM: CCTE's Neural Acute Assay for Cross Correlation at Half Width at Half Maximum, Shafer Lab (AID 2284026);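 also: percent change per well from pre-dose baseline in spike cross-correlogram half width; hits are a decrease in cross-correlogram half width relative to DMSO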
# Method in brief: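 Primary rat cortical neurons on 16-electrode MEA wells; 40-min baseline on DIV 13 or 15, then 40-min recording with compound (0.03-40 uM) at 37 C. HWHM of spike cross-correlogram expressed as percent change from baseline per well, DMSO reference.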
# [14] = CCTE_Shafer_MEA_acute_synchrony_index: CCTE's Neural Acute Assay for Synchrony, Shafer Lab (AID 2284027);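 also: network synchrony index of spontaneous spiking in primary rat cortical neurons on MEAs; fitted for loss of signal so actives lower synchrony relative to DMSO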
# Method in brief: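 Spontaneous firing of mature rat cortical networks is captured extracellularly on microelectrode arrays at 37 C, with wells needing ≥10 active electrodes. Each compound (0.03-40 uM) is judged by the change in synchrony index from baseline over 40 min.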
# [15] = CCTE_Shafer_MEA_dev_firing_rate_mean: CCTE's Neural Network Formation Assay for Mean Firing Rate, Shafer Lab (AID 2284031);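 also: curve fitted for loss of firing so AC50 reflects decreased mean firing rate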
# Method in brief: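 Developing rat cortical networks on MEA plates undergo 12-day compound exposure. Firing frequency, averaged across active electrodes, is integrated as area under the curve over four recording days, referenced to DMSO.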
# [16] = CCTE_Shafer_MEA_dev_per_burst_spike_percent: CCTE's Neural Network Formation Assay for Percent of Spikes in a Burst, Shafer Lab (AID 2284032);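 also: fitted as a decrease in burst spike percentage below DMSO baseline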
# Method in brief: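 Rat primary cortical neurons on 16-electrode MEA wells, dosed from plating day 0 for 12 days with renewal on DIV 5 and 9; spikes-in-bursts percentage averaged over bursting electrodes, collapsed as AUC across days 5, 7, 9, 12; loss direction versus DMSO.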
# [17] = CCTE_Shafer_MEA_dev_active_electrodes_number: CCTE's Neural Network Formation Assay for Number of Active Electrodes, Shafer Lab (AID 2284040; active = hit-call score of the fitted dose curve at least 0.9, where 1 is the maximum;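 also: potency for loss of active electrodes versus DMSO so lower counts are hits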)
# Method in brief: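 Rat cortical primary cultures, 1.5 x 10^5 cells/well, PEI-coated MEA, laminin drop. Continuous exposure DIV 0–12; full media/compound change DIV 5, 9. Readout: electrodes with mean firing ≥5 spikes/min; AUC across days; loss vs DMSO.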
# [18] = CCTE_Shafer_MEA_dev_burst_rate: CCTE's Neural Network Formation Assay for Burst Rate, Shafer Lab (AID 2284042);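 also: potency for loss of burst rate below DMSO control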
# Method in brief: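 Cells plated, treated day 0; recorded DIV 5, 7, 9, 12; fed and re-treated DIV 5, 9. Endpoint: bursts per recording time, active-electrode well mean, trapezoidal AUC, fitted in decreasing direction against DMSO baseline.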
# [19] = CCTE_Shafer_MEA_dev_bursting_electrodes_number: CCTE's Neural Network Formation Assay for Number of Bursting Electrodes, Shafer Lab (AID 2284043; active = hit-call score of the fitted dose curve at least 0.9, where 1 is the maximum;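 also: potency is for loss of bursting electrodes relative to DMSO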)
# Method in brief: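 Read-out is the per-well number of electrodes bursting at least once every 2 minutes, recorded on days 5, 7, 9 and 12 and collapsed by trapezoidal area under the curve. Cultures were primary rat cortical neurons on MEA plates, treated continuously from plating.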
# [20] = CCTE_Shafer_MEA_dev_per_burst_interspike_interval: CCTE's Neural Network Formation Assay for Burst Interspike Interval, Shafer Lab (AID 2284044);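 also: mean spike spacing inside bursts as AUC over recordings on days 5 7 9 12; potency for a decrease of within-burst interspike interval below DMSO level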
# Method in brief: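 Rat cortical primary cultures, 16 electrodes/well; compound from plating, renewed with full media change DIV 5 and 9. Spikes via adaptive detector; per-burst ISI well-mean over active bursting electrodes; AUC of DIV 5/7/9/12 recordings; loss-direction fit vs DMSO.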
# [21] = CCTE_Shafer_MEA_dev_burst_duration_mean: CCTE's Neural Network Formation Assay for Mean Burst Duration, Shafer Lab (AID 2284045);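 also: curve fitted for loss meaning shorter burst duration than DMSO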
# Method in brief: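 Read-out: average first-to-last-spike interval within single-electrode bursts, averaged over bursting electrodes per well, then summarised as area under the curve across days 5, 7, 9 and 12. Developing rat cortical networks were exposed from day 0.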
# [22] = CCTE_Shafer_MEA_dev_interburst_interval_mean: CCTE's Neural Network Formation Assay for Mean Interburst Interval, Shafer Lab (AID 2284046);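 also: well-mean interburst interval of bursting electrodes as AUC over four recording days; curve fitted for decrease in interburst interval relative to DMSO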
# Method in brief: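 Developing rat cortical networks on 48-well MEAs receive compound from the day of plating. Burst intervals from each active electrode are averaged per well, and AUC over the recording days is fitted in the negative direction against DMSO.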
# [23] = CCTE_Shafer_MEA_dev_inter_network_spike_interval_mean: CCTE's Neural Network Formation Assay for Mean Inter-network Spike Interval, Shafer Lab (AID 2284047);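 also: potency for a decrease in mean inter-network spike interval below DMSO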
# Method in brief: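 Rat cortical cultures, 1.5 x 10^5 cells/well on 48-well MEA plates; continuous exposure days 0–12, medium and compound refreshed DIV 5, 9. Mean time between consecutive network-spike peaks; AUC across DIV 5/7/9/12; DMSO baseline, negative fitting direction.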
smiles,measurement,setting,value
[Cd+2].[Cl-].[Cl-],outcome,[1],inactive
same,outcome,[2],inactive
same,outcome,[3],inactive
same,outcome,[4],inactive
same,outcome,[5],inactive
same,outcome,[6],inactive
same,outcome,[7],inactive
same,outcome,[8],inactive
same,outcome,[9],inactive
same,outcome,[10],inactive
same,outcome,[11],inactive
same,outcome,[12],inactive
same,outcome,[13],inactive
same,outcome,[14],inactive
same,AC50,[15],331 nM (active)
same,AC50,[16],436 nM (active)
same,AC50,[17],315 nM (active)
same,AC50,[18],461 nM (active)
same,AC50,[19],302 nM (active)
same,AC50,[20],630 nM (active)
same,AC50,[21],387 nM (active)
same,AC50,[22],460 nM (active)
same,AC50,[23],14 nM (active)
